# Source: the supplement of paper PMC8728848
# The sample as a whole holds a higher share of the strongest signals than the screen did.
# How the values were obtained:
# Assay in all cases: glycan array binding signal (z-score within array); higher = stronger binding
# Settings in all cases: glycan notation: IUPAC condensed, linker removed
# [1] = molecular target: GalNAc(b1-4)GlcNAc(b1-2)Man(a1-3)[GalNAc(b1-4)GlcNAc(b1-2)Man(a1-6)]Man(b1-4)GlcNAc(b1-4)GlcNAc
# In short: (§1)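 Glycan array data were curated from 3228 arrays in the Consortium for Functional Glycomics database and kept only where the protein sequence was available. Glycan names were converted to IUPAC-condensed notation, and columns mapping to the same glycan were averaged. The binding signal is a within-array Z-score, averaged across arrays of the same protein sequence at different concentrations or buffers and across linkers. Negative Z-scores can be read as non-binding.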
# GlcA(b1-3)GlcNAc = molecular target: GlcA(b1-3)GlcNAc
# In short: as §1
# [2] = molecular target: GlcNAc(a1-4)Gal(b1-4)GalNAc
# In short: as §1
# [3] = molecular target: GlcNAc(a1-4)Gal(b1-4)GlcNAc(b1-3)Gal(b1-4)GlcNAc(b1-3)Gal(b1-4)GlcNAc
# In short: as §1
# [4] = molecular target: GlcNAc(b1-3)Gal(b1-4)GlcNAc(b1-3)Gal(b1-4)GlcNAc(b1-2)Man(a1-3)[GlcNAc(b1-3)Gal(b1-4)GlcNAc(b1-3)Gal(b1-4)GlcNAc(b1-2)Man(a1-6)]Man(b1-4)GlcNAc(b1-4)GlcNAc
# In short: as §1
# [5] = molecular target: GlcNAc(b1-3)Gal(b1-4)GlcNAc(b1-3)Gal(b1-4)GlcNAc(b1-3)Gal(b1-4)GlcNAc(b1-2)Man(a1-3)[GlcNAc(b1-3)Gal(b1-4)GlcNAc(b1-3)Gal(b1-4)GlcNAc(b1-3)Gal(b1-4)GlcNAc(b1-2)Man(a1-6)]Man(b1-4)GlcNAc(b1-4)GlcNAc
# In short: as §1
# [6] = molecular target: GlcNAc(b1-3)Gal(b1-4)GlcNAc(b1-3)Gal(b1-4)GlcNAc(b1-3)Gal(b1-4)GlcNAc(b1-3)Gal(b1-4)GlcNAc(b1-2)Man(a1-3)[GlcNAc(b1-3)Gal(b1-4)GlcNAc(b1-3)Gal(b1-4)GlcNAc(b1-3)Gal(b1-4)GlcNAc(b1-3)Gal(b1-4)GlcNAc(b1-2)Man(a1-6)]Man(b1-4)GlcNAc(b1-4)[Fuc(a1-6)]GlcNAc
# In short: as §1
# [7] = molecular target: GlcNAc(b1-3)Gal(b1-4)GlcNAc(b1-3)Gal(b1-4)GlcNAc(b1-3)Gal(b1-4)GlcNAc(b1-3)Gal(b1-4)GlcNAc(b1-2)[GlcNAc(b1-3)Gal(b1-4)GlcNAc(b1-3)Gal(b1-4)GlcNAc(b1-3)Gal(b1-4)GlcNAc(b1-3)Gal(b1-4)GlcNAc(b1-6)]Man(a1-6)[GlcNAc(b1-3)Gal(b1-4)GlcNAc(b1-3)Gal(b1-4)GlcNAc(b1-3)Gal(b1-4)GlcNAc(b1-3)Gal(b1-4)GlcNAc(b1-2)Man(a1-3)]Man(b1-4)GlcNAc(b1-4)[Fuc(a1-6)]GlcNAc
# In short: as §1
# [8] = molecular target: GlcNAc(b1-3)Gal(b1-4)GlcNAc(b1-6)[Gal(b1-3)]GalNAc
# In short: as §1
# GlcNAc(b1-4)GlcNAc = molecular target: GlcNAc(b1-4)GlcNAc
# In short: as §1
# [9] = molecular target: GlcNAc(b1-4)GlcNAc(b1-4)GlcNAc(b1-4)GlcNAc(b1-4)GlcNAc
# In short: as §1
# Kdn(a2-6)Gal(b1-4)GlcNAc = molecular target: Kdn(a2-6)Gal(b1-4)GlcNAc
# In short: as §1
# Man(a1-6)Man = molecular target: Man(a1-6)Man
# In short: as §1
# [10] = molecular target: Neu5Ac(a2-3)Gal(b1-3)GlcNAc(b1-3)Gal(b1-4)GlcNAc
# In short: as §1
# [11] = molecular target: Neu5Ac(a2-3)Gal(b1-3)[Fuc(a1-4)]GlcNAc(b1-3)Gal(b1-3)[Fuc(a1-4)]GlcNAc
# In short: as §1
# [12] = molecular target: Neu5Ac(a2-3)Gal(b1-3)[GlcNAc(b1-6)]GalNAc
# In short: as §1
# [13] = molecular target: Neu5Ac(a2-3)Gal(b1-4)GlcNAc(b1-2)Man(a1-3)[GlcNAc(b1-4)][Neu5Ac(a2-3)Gal(b1-4)GlcNAc(b1-2)Man(a1-6)]Man(b1-4)GlcNAc(b1-4)GlcNAc
# In short: as §1
# [14] = molecular target: Neu5Ac(a2-3)[GalNAc(b1-4)]Gal(b1-4)GlcNAc
# In short: as §1
# Neu5Ac(a2-6)Gal = molecular target: Neu5Ac(a2-6)Gal
# In short: as §1
# [15] = molecular target: Neu5Ac(a2-6)Gal(b1-4)GlcNAc(b1-2)Man
# In short: as §1
# [16] = molecular target: Neu5Ac(a2-6)Gal(b1-4)GlcNAc(b1-3)Gal(b1-4)GlcNAc(b1-3)Gal(b1-4)GlcNAc
# In short: as §1
# [17] = molecular target: Neu5Ac(a2-6)Gal(b1-4)GlcNAc(b1-3)Gal(b1-4)GlcNAc(b1-3)Gal(b1-4)GlcNAc(b1-2)Man(a1-3)[Neu5Ac(a2-6)Gal(b1-4)GlcNAc(b1-3)Gal(b1-4)GlcNAc(b1-3)Gal(b1-4)GlcNAc(b1-2)Man(a1-6)]GalNAc
# In short: as §1
# [18] = molecular target: Neu5Ac(a2-8)Neu5Ac(a2-3)Gal(b1-4)GlcNAc
# In short: as §1
# [19] = molecular target: Neu5Ac(a2-8)Neu5Ac(a2-3)[GalNAc(b1-4)]Gal(b1-4)Glc
# In short: as §1
# [20] = molecular target: Neu5Ac(a2-8)Neu5Ac(a2-8)Neu5Ac(a2-3)[Gal(b1-3)GalNAc(b1-4)]Gal(b1-4)Glc
# In short: as §1
# [21] = molecular target: Neu5Ac(a2-8)Neu5Gc(a2-3)Gal(b1-4)GlcNAc
# In short: as §1
# Neu5Ac(b2-6)GalNAc = molecular target: Neu5Ac(b2-6)GalNAc
# In short: as §1
# [22] = molecular target: Neu5Gc(a2-3)Gal(b1-3)GlcNAc
# In short: as §1
# [23] = molecular target: Neu5Gc(a2-8)Neu5Gc(a2-3)Gal(b1-4)GlcNAc(b1-3)Gal(b1-4)GlcNAc
# In short: as §1
binder,measurement,setting,value
PX9961C-bth-497-22-497 (Bacteroides thetaiotaomicron) (protein) DWLDLNTTSSVETGQAIVTLDDAQIALNGIYRLASGHSYYGDNYWYYGDCRAADVQARITKGDGKRVSPYYEYNVLASDNLNIVLPWNTVYKVIRQTNNLIQKIESGSIQSSDTKELNRIKSEALVMRGLSLFNLTRLFGMPYTNDKGASLGVPIETSPSDPTHKPSRSTVAQCYEQVVSDMSNALSGLRQETSNGYINYWAAQALLSRVYLNMGEYQKAYDAATDVIKNNGGRYQLYSYEEYPNVWGQDFQSESLFELYITLSEPSGGTGGEGAPMVYANEATVDWNNLILSEDFLNLLNEDPKDVRHCLTKESVIENNTGLPAAAMHEKVYLAKFPGKTGDDPKTNNICIIRLSEVYLNAAEAGLKKGTDIEEAQGYLNDIISRRTTDTSQQVSTETFTLDRILKERRKELVGEGEVFYDYLRNGLAIERKGSWHLETLKASNAQKIEATDLRIALPIPQSEIDANPNIQQNPR,glycan array binding signal (z-score),[1],1.18
same,glycan array binding signal (z-score),GlcA(b1-3)GlcNAc,0.671
same,glycan array binding signal (z-score),[2],-0.269
same,glycan array binding signal (z-score),[3],0.15
same,glycan array binding signal (z-score),[4],1.6
same,glycan array binding signal (z-score),[5],0.098
same,glycan array binding signal (z-score),[6],2.24
same,glycan array binding signal (z-score),[7],-0.034
same,glycan array binding signal (z-score),[8],1.56
same,glycan array binding signal (z-score),GlcNAc(b1-4)GlcNAc,-0.2
same,glycan array binding signal (z-score),[9],-0.492
same,glycan array binding signal (z-score),Kdn(a2-6)Gal(b1-4)GlcNAc,-0.057
same,glycan array binding signal (z-score),Man(a1-6)Man,-0.481
same,glycan array binding signal (z-score),[10],0.993
same,glycan array binding signal (z-score),[11],2.16
same,glycan array binding signal (z-score),[12],-0.029
same,glycan array binding signal (z-score),[13],-0.279
same,glycan array binding signal (z-score),[14],-0.469
same,glycan array binding signal (z-score),Neu5Ac(a2-6)Gal,0.311
same,glycan array binding signal (z-score),[15],-0.411
same,glycan array binding signal (z-score),[16],-0.506
same,glycan array binding signal (z-score),[17],0.689
same,glycan array binding signal (z-score),[18],-0.198
same,glycan array binding signal (z-score),[19],-0.361
same,glycan array binding signal (z-score),[20],-0.241
same,glycan array binding signal (z-score),[21],13.7
same,glycan array binding signal (z-score),Neu5Ac(b2-6)GalNAc,-0.424
same,glycan array binding signal (z-score),[22],-0.496
same,glycan array binding signal (z-score),[23],0.531
